Inconclusive results are not listed. Activity calls are given as the source filed them. The calls were made as follows, unless noted: active = hit-call score of the fitted dose curve at least 0.9, where 1 is the maximum; inconclusive = response in the unintended direction; inactive = score below 0.9.
Columns and labels:
[1] = molecular target: Nuclear receptor subfamily 1 group I member 2 (Mus musculus) (UniProt O54915); experiment: ATG_mPXR_XSP2: Attagene TRANS-FACTORIAL Multi-Species (XSP1) HepG2 Assay for mouse Pregnane X Receptor (PXR) (AID 2283831)
Outline: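 Fluorescence signals from capillary electrophoresis of RT-PCR-amplified reporter mRNA give the readout, gain-of-signal versus DMSO. Transfected HepG2 cells, 24 h dosing, medium contained 3 nM 6-alpha-fluorotestosterone and 1.5 nM norgestrel.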

[2] = molecular target: zebrafish Thyroid Hormone Receptor alpha (TRa), thraa (gene 30670) (UniProt Q98867); experiment: ATG_zfTRa_XSP2: Attagene TRANS-FACTORIAL Multi-Species (XSP1) HepG2 Assay for zebrafish Thyroid Hormone Receptor alpha (TRa) (AID 2283832);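 also: actives raise zebrafish TRa-Gal4 reporter transcript above DMSO baseline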
Outline: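 Transient transfection of human HepG2 with GAL4-UAS reporter units, then 24 h chemical treatment. RNA isolated, reverse-transcribed, PCR-amplified, FAM-labelled, HpaI-digested and run on capillary electrophoresis. Gain-of-signal relative to DMSO.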

[3] = test system: zebrafish Peroxisome Proliferator-activated Receptor gamma (PPARg), gene 557037; experiment: ATG_zfPPARg_XSP2: Attagene TRANS-FACTORIAL Multi-Species (XSP2) HepG2 Assay for zebrafish Peroxisome Proliferator-activated Receptor gamma (PPARg) (AID 2283833);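 also: reporter mRNA from a zebrafish PPARg GAL4 chimera measured by RT-PCR and capillary electrophoresis; actives increase reporter signal over DMSO so AC50 reflects activation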
Outline: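 HepG2, transient MRTU transfection, 24 h compound; zfPPARg-GAL4 reporter mRNA by RT-PCR + capillary electrophoresis; gain-of-signal vs DMSO.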

[4] = test system: turtle Thyroid Hormone Receptor, alpha (TRa), gene 101949057; experiment: ATG_trTRa_XSP2: Attagene TRANS-FACTORIAL Multi-Species (XSP1) HepG2 Assay for turtle Thyroid Hormone Receptor, alpha (TRa) (AID 2283834);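 also: hits raise reporter mRNA over the DMSO baseline so AC50 marks activators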
Outline: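 Multiplexed TRANS reporter assay; HepG2 carrying NR-Gal4 constructs treated 24 h. mRNA of the GAL4-UAS reporter quantified via labelled RT-PCR fragments on a genetic analyzer, vs DMSO negative control.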

[5] = ATG_M_61_XSP2: Attagene TRANS-FACTORIAL Multi-Species (XSP2) HepG2 Assay for M61 Transcription Factor (Internal Marker) (AID 2283835; active = hit-call score of the fitted dose curve at least 0.9, where 1 is the maximum; inactive = score below 0.9;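 also: reporter mRNA of an internal background marker read by RT-PCR and capillary electrophoresis; active means a rise in signal above the DMSO baseline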)
Outline: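 HepG2 cells transiently transfected with multiple GAL4-UAS reporter units; 3 nM 6-alpha-fluorotestosterone and 1.5 nM norgestrel present to stimulate androgen receptor. After 24 h compound exposure, reporter mRNA measured by RT-PCR and capillary electrophoresis fluorescence, gain-of-signal versus DMSO baseline.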

[6] = molecular target: zebrafish Thyroid Hormone Receptor beta (TRb), thrb (gene 30607) (UniProt Q9PVE4); experiment: ATG_zfTRb_XSP2: Attagene TRANS-FACTORIAL Multi-Species (XSP1) HepG2 Assay for zebrafish Thyroid Hormone Receptor beta (TRb) (AID 2283836)
Outline: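 Human liver HepG2, transient MRTU transfection (NR-Gal4 chimeras, GAL4-UAS reporters); 24 h compound exposure; total RNA → oligo(dT) RT → PCR → 6-FAM label → HpaI cut → CE fluorescence. DMSO = negative control/baseline.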

[7] = ATG_XTT_Cytotoxicity_XSP2: Cytotoxicity Assessment in the Attagene TRANS-FACTORIAL Multi-Species (XSP2) HepG2 Assay (AID 2283837)
Outline: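 HepG2 cells, transiently transfected with multiple reporter constructs, exposed to chemical for 24 h. Cell number assessed with XTT fluorescence read-out; loss of signal fitted relative to DMSO.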

[8] = molecular target: human Thyroid hormone Receptor alpha (TRa), THRA (gene 7067) (UniProt P10827); experiment: ATG_hTRa_XSP2: Attagene TRANS-FACTORIAL Multi-Species (XSP2) HepG2 Assay for human Thyroid hormone Receptor alpha (TRa) (AID 2283838)
Outline: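 HepG2 cells were transiently transfected with GAL4-UAS reporter units for chimeric human TRa-Gal4 and dosed for 24 hours, with 3 nM 6-alpha-fluorotestosterone and 1.5 nM norgestrel present. Reporter mRNA was quantified by RT-PCR, FAM labelling and capillary electrophoresis, with gain of signal fitted versus DMSO.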

[9] = molecular target: frog Thyroid hormone Receptor alpha (TRa), thra-a (gene 397942) (UniProt P15204); experiment: ATG_frTRa_XSP2: Attagene TRANS-FACTORIAL Multi-Species (XSP2) HepG2 Assay for frog Thyroid hormone Receptor alpha (TRa) (AID 2283839)
Outline: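 Chimeric frog TRα-GAL4 activity in human liver cells measures reporter transcript induction 24 h post-dose. Detection uses RT-PCR, HpaI-digested labelled products and fluorescence capillary electrophoresis; DMSO serves as negative control.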

[10] = molecular target: human Thyroid hormone Receptor beta (TRb), THRB (gene 7068) (UniProt P10828); experiment: ATG_hTRb_XSP2: Attagene TRANS-FACTORIAL Multi-Species (XSP2) HepG2 Assay for human Thyroid hormone Receptor beta (TRb) (AID 2283840);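 also: actives raise reporter mRNA so potency reflects agonist-like gain of signal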
Outline: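 Gain-of-signal reporter transcription, referenced to DMSO, was measured in transiently transfected HepG2 after 24 h exposure; labeled RT-PCR products were resolved by capillary electrophoresis. Assay medium included 3 nM 6-alpha-fluorotestosterone and 1.5 nM norgestrel.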

[11] = test system: Sodium/Iodide Symporter (NIS), SLC5A5 (gene 6528); experiment: CPHEA_Stoker_NIS_Inhibition_RAIU: CPHEA's Radioactive Iodide Uptake (RAIU) Assay for Sodium/Iodide Symporter (NIS) Inhibition, Stoker and Laws Labs (AID 2283841)
Outline: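 Test chemicals, six concentrations from 0.001 to 100uM in 0.5% DMSO, were co-incubated with carrier-free 125I (final 329pM) on hNIS-HEK293T-EPA monolayers in pH 7.4 HEPES-buffered HBSS. Plates stood 2 hours at room temperature, then were washed cold and counted.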

[12] = CEETOX_H295R_OHPREG_noMTC: CeeTox H295R High-throughput Steroidogenesis Assay for OH-Pregnenolone (OHPREG), maximum tolerated concentration (MTC) filtered results only (AID 2283912; active = hit-call score of the fitted dose curve at least 0.9, where 1 is the maximum; inactive = score below 0.9); settings: actives raise or lower the signal
Outline: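 H295R human adrenal cells, forskolin-prestimulated (10 uM, 48 h), then exposed to test chemical in 0.1% DMSO for 48 h. 17alpha-hydroxypregnenolone in medium measured by HPLC-MS/MS after MTBE extraction; bidirectional fit versus DMSO, concentrations not MTC-filtered.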

[13] = CEETOX_H295R_OHPROG_noMTC: CeeTox H295R High-throughput Steroidogenesis Assay for OH-Progesterone (OHPROG), maximum tolerated concentration (MTC) filtered results only (AID 2283914; active = hit-call score of the fitted dose curve at least 0.9, where 1 is the maximum; inactive = score below 0.9); settings: actives raise or lower the signal
Outline: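 H295R human adrenal cells prestimulated 48 h with 10 uM forskolin, then exposed 48 h to test chemical (0.1% DMSO final). Medium 17alpha-hydroxyprogesterone extracted with MTBE, quantified by HPLC-MS/MS; bidirectional fit versus DMSO, concentrations not MTC-filtered.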

[14] = CPHEA_Stoker_NIS_Cytotoxicity: Cytotoxicity Assessment for CPHEA's Radioactive Iodide Uptake (RAIU) Assay for Sodium/Iodide Symporter (NIS) Inhibition, Stoker and Laws Labs (AID 2283897);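 as to AC50: active means loss of ATP signal versus DMSO meaning cytotoxicity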
Outline: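 Viability in hNIS-HEK293T-EPA cells is scored as a drop in luciferase-detected ATP following 2-hour room-temperature exposure (0.001–100uM; triplicate wells, three cell passages), with DMSO as negative control.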

[15] = CEETOX_H295R_ESTRADIOL_noMTC: CeeTox H295R High-throughput Steroidogenesis Assay for Estradiol, maximum tolerated concentration (MTC) filtered results only (AID 2283919; active = hit-call score of the fitted dose curve at least 0.9, where 1 is the maximum; inactive = score below 0.9); settings: actives raise or lower the signal
Outline: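 H295R human adrenal cells pre-stimulated 48 h with 10 uM forskolin, then exposed 48 h to chemical (0.1% DMSO final). Estradiol in medium measured by HPLC-MS/MS after MTBE extraction and dansyl derivatization; bidirectional fit versus DMSO, concentrations not MTT-filtered.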

Chain of zebrafish Thyroid Hormone Receptor beta (TRb), thrb (gene 30607) (Q9PVE4 whole entry, looked up, the tested form may be a part): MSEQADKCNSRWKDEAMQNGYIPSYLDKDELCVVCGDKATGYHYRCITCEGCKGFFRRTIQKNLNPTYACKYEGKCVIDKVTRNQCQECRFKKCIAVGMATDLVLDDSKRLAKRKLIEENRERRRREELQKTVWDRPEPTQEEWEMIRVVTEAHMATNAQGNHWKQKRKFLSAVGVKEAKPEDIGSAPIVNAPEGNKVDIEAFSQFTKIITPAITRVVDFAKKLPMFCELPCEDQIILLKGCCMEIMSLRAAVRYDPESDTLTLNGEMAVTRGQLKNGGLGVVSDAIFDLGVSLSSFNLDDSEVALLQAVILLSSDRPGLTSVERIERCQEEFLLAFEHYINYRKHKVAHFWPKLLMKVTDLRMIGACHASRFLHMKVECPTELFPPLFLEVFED
Chain of human Thyroid hormone Receptor beta (TRb), THRB (gene 7068) (P10828 whole entry, looked up): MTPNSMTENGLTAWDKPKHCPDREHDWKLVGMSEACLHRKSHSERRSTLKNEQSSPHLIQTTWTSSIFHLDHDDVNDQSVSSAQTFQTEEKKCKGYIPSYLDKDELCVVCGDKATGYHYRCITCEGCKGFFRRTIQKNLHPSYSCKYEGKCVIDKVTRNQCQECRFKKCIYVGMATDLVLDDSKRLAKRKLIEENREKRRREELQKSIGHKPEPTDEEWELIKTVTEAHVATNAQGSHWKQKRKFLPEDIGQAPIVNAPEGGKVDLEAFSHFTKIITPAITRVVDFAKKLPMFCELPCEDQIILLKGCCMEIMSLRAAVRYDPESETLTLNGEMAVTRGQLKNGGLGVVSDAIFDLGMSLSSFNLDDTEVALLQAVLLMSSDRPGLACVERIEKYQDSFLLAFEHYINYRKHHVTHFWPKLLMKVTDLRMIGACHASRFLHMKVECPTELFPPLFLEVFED
Chain of zebrafish Thyroid Hormone Receptor alpha (TRa), thraa (gene 30670) (Q98867 whole entry, looked up, the tested form may be a part): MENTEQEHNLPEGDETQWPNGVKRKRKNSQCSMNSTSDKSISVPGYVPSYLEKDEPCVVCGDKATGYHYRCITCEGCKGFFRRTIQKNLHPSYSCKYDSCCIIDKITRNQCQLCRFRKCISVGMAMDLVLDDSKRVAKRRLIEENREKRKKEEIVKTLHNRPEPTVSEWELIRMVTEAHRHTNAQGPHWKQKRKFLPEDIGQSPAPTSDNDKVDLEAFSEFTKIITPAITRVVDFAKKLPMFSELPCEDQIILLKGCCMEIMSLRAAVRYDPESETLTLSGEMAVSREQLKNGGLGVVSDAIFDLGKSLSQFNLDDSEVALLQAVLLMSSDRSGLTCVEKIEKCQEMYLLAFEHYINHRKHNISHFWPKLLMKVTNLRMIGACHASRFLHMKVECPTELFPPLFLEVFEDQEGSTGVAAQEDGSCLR
Chain of Nuclear receptor subfamily 1 group I member 2 (Mus musculus) (O54915 whole entry, looked up): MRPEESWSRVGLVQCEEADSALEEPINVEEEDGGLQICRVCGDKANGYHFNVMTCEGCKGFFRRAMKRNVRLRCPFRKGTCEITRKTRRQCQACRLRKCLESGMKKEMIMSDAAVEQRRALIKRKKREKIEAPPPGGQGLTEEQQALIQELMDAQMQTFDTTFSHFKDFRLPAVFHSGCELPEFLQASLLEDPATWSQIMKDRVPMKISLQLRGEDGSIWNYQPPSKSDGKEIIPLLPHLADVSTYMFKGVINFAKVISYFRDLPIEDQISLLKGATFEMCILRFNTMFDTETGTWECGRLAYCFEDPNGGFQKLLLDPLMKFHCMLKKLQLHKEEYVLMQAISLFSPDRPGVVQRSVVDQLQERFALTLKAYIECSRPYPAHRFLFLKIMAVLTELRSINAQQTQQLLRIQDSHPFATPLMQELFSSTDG
Chain of frog Thyroid hormone Receptor alpha (TRa), thra-a (gene 397942) (P15204 whole entry, looked up, the tested form may be a part): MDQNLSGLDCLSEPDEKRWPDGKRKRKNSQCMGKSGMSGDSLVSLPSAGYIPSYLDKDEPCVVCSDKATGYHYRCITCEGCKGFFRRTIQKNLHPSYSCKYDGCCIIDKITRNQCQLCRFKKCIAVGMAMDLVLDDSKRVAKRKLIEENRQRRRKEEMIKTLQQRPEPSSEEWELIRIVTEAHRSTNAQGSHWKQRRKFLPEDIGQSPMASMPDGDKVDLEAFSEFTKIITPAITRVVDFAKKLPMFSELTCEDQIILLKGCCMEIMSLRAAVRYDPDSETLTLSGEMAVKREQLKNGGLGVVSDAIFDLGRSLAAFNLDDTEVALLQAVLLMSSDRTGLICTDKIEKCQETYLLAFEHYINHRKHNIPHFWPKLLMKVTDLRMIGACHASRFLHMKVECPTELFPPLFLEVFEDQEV
Chain of human Thyroid hormone Receptor alpha (TRa), THRA (gene 7067) (P10827 whole entry, looked up, the tested form may be a part): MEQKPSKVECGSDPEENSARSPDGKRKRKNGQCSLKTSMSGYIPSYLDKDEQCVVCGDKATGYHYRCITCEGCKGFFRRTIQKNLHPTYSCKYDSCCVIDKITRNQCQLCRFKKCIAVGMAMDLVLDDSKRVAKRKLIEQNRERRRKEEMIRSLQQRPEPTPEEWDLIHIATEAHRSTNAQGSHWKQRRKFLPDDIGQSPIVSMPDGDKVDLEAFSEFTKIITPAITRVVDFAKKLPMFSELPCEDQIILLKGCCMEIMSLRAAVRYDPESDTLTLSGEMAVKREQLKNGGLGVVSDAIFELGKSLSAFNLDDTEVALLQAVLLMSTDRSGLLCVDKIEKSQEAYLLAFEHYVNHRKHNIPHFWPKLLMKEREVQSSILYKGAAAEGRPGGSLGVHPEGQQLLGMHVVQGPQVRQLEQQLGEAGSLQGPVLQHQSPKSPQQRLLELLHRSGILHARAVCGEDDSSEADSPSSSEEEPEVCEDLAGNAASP

For CCCCCCCCOC(=O)c1ccc(O)cc1, the outcome [1] was “inactive”, the outcome [2] was “inactive” and the outcome [3] was “inactive”. The outcome [4] was “inactive”, the outcome [5] was “inactive” and the outcome [6] was “inactive”. For the same compound, the AC50 [7] was 41.3 µM (active), the outcome [8] was “inactive” and the outcome [9] was “inactive”. For the same compound, the outcome [10] was “inactive”.

With C=C(C)C(=O)OCCC(F)(F)C(F)(F)C(F)(F)C(F)(F)C(F)(F)C(F)(F)C(F)(F)C(F)(F)F the outcome [11] was “inactive”.

For CCCCCC1C(=O)CCC1CC(=O)OC (stereo not given), the outcome [12] was “inactive” and the outcome [13] was “inactive”.

For C#C[C@]1(O)CC[C@H]2[C@@H]3CCc4cc(O)ccc4[C@H]3CC[C@@]21C, the outcome [2] was “inactive”, the outcome [4] was “inactive” and the outcome [5] was “inactive”. The outcome [6] was “inactive”, the AC50 [10] was 26.2 nM (active) and the outcome [11] was “inactive”. For the same compound, the outcome [14] was “inactive”.

For CCCCCCCCCO, the outcome [11] was “inactive” and the outcome [14] was “inactive”.

With O=C(c1ccc(OCCN2CCCCC2)cc1)c1c(-c2ccc(O)cc2)sc2cc(O)ccc12 the AC50 [14] was 9.92 µM (active).

For [Na+], the AC50 [11] was 5.73 µM (active) and the outcome [14] was “inactive”.

In the case of CCCCCC(=O)O[C@]1(C(C)=O)CC[C@H]2[C@@H]3CCC4=CC(=O)CC[C@]4(C)[C@H]3CC[C@@]21C, the outcome [1] is reported as “inactive”, the outcome [2] is reported as “inactive” and the AC50 [3] is reported as 132 µM (active). For the same compound, the outcome [5] was “inactive”, the outcome [6] was “inactive” and the outcome [7] was “inactive”. The outcome [10] was “inactive”, the outcome [11] was “inactive” and the outcome [14] was “inactive”.

For c1ccc(Cc2ccccc2)cc1, the outcome [11] was “inactive” and the outcome [14] was “inactive”.

In the case of CC(=O)C1=C(C)[C@@H]2C[C@@]3(C1)[C@H](C)CC[C@H]3C2(C)C, the outcome [11] is reported as “inactive” and the outcome [14] is reported as “inactive”.

For O=C(OCc1ccccc1)c1ccccc1O, the AC50 [11] was 9.92 µM (active) and the outcome [14] was “inactive”.

For CC(=O)OC/C=C(C)/C=C/C=C(C)/C=C/C1=C(C)CCCC1(C)C, the outcome [12] was “inactive”, the outcome [13] was “inactive” and the outcome [15] was “inactive”.

With CCCCCCCCCOS(=O)(=O)O the outcome [14] was “inactive”.

With O=C(O)C(F)(F)C(F)(F)C(F)(F)C(F)(F)C(F)(F)C(F)(F)C(F)(F)C(F)F the AC50 [11] was 18.4 µM (active).

Source: PubChem BioAssay (EPA / NIEHS)
